Inconclusive results are not listed. Where a call stands in place of a potency, no number is given. Active and inactive are the calls of the source. Calls follow the shape of the dose curve; as a rule, active = well fitted inhibition curve with a large enough effect; inconclusive = small, poorly fitted or top-dose-only effect; inactive = no such curve, though single readings can be large or run the other way.
Test: qHTS assay for measurement of the activity of small molecule inhibitors on Zika virus induced Caspase-3 activity in human iPSC derived neural progenitor cells (hNPCs) (AID 1224857); also: nearly all actives have a fitted effect of over 65% in size
Details: hNPCs ZIKV-induced caspase-3/7, Caspase-Glo luminescence, 6 h; series mostly up to 45.7 µM
Method in brief: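 Zika virus (2 FFU/cell) infection of human iPSC-derived NPCs, 6 h, following 1 h compound preincubation. Read-out: Caspase-Glo 3/7 luminescence.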
In the case of `OCC1O[C@H]([S-])C(O)[C@@H](O)[C@@H]1O.[Au+]` (some centres not stated), the Potency is reported as “inactive”.
With `CC[C@H]1OC(=O)[C@H](C)C(O[C@H]2C[C@@](C)(OC)[C@@H](O)[C@H](C)O2)[C@H](C)[C@@H](OC2O[C@H](C)C[C@H](N(C)C)[C@H]2O)[C@](C)(O)C[C@@H](C)CN(C)[C@H](C)[C@@H](O)[C@]1(C)O` (some centres not stated) the Potency was “inactive”.
For `CN(CCCOc1ccc(Cc2ccccc2)cc1)CCC(=O)O`, the Potency was “inactive”.
In the case of `COCCOc1cc2nc[nH]c(=O)c2cc1OCCOC`, the Potency is reported as “inactive”.
In the case of `Nc1nc2c(ncn2[C@@H]2O[C@H](CO)[C@@H](O)[C@@H]2O)c(=O)[nH]1`, the Potency is reported as “inactive”.
In the case of `NS(=O)(=O)c1ccc(-n2nc(C(F)(F)F)cc2-c2ccc(Cl)cc2)cc1`, the Potency is reported as “inactive”.
In the case of `COc1ccc(/C=C2\COc3ccc(C)cc3C2=O)cc1O`, the Potency is reported as “inactive”.
For `Nc1nc2ccc(Cl)cc2n2c(-c3ccccc3)nnc12`, the Potency was “inactive”.
In the case of `CCC(CO)Nc1nc(NCc2ccccc2)c2ncn(C(C)C)c2n1` (configuration not stated), the Potency is reported as “inactive”.
In the case of `CNC(=O)[C@H]1O[C@@H](n2cnc3c(NCc4cccc(I)c4)ncnc32)[C@H](O)C1O` (some centres not stated), the Potency is reported as “inactive”.
With `O=C(CCc1ccncc1)NNC(=O)N1Cc2ccccc2Oc2ccc(Cl)cc21` the Potency was “inactive”.
For `O=C(NOCC1CC1)c1cc(Br)c(F)c(F)c1Nc1ccc(I)cc1Cl`, the Potency was “inactive”.
For `NCC1OC(OC2C(O)[C@@H](OC3C(O)C(N)CC(N)C3OC3OC(CO)C(O)C(O)C3N)O[C@@H]2CO)C(N)C(O)C1O` (some centres not stated), the Potency was “inactive”.
In the case of `CC[C@@H](C)[C@H]1O[C@]2(CC[C@@H]1C)C[C@@H]1C[C@@H](C/C=C(\C)[C@@H](O[C@H]3C[C@H](OC)[C@@H](O[C@H]4C[C@H](OC)[C@@H](O)[C@H](C)O4)[C@H](C)O3)[C@@H](C)/C=C/C=C3\CO[C@@H]4[C@H](O)C(C)=C[C@@H](C(=O)O1)[C@]34O)O2`, the Potency is reported as “inactive”.
In the case of `CC[C@H]1OC(=O)[C@H](C)[C@@H](O[C@H]2C[C@@](C)(OC)[C@@H](O)[C@H](C)O2)[C@H](C)[C@@H](O[C@@H]2O[C@H](C)C[C@H](NC)[C@H]2O)[C@](C)(O)C[C@@H](C)CN(C)[C@H](C)[C@@H](O)[C@]1(C)O`, the Potency is reported as “inactive”.
For `Brc1cc2c(cc1[C@H]1Nc3ccccc3[C@H]3C=CC[C@H]31)OCO2`, the Potency was “inactive”.
For `CNC(=O)[C@H]1O[C@@H](n2cnc3c(NCc4ccc(N)cc4)ncnc32)[C@H](O)C1O` (some centres not stated), the Potency was “inactive”.
In the case of `O=C(Nc1ccc2[nH]ncc2c1)C1CCC1`, the Potency is reported as “inactive”.
With `COc1ccccc1CN[C@@H]1CCCN[C@@H]1c1ccccc1` the Potency was “inactive”.
In the case of `O=[N+]([O-])c1ccc(CSc2ncnc3c2ncn3[C@@H]2O[C@H](CO)C(O)[C@H]2O)cc1` (some centres not stated), the Potency is reported as “inactive”.
With `Cc1cn([C@H]2CC(N=[N+]=[N-])[C@@H](CO)O2)c(=O)[nH]c1=O` (some centres not stated) the Potency was “inactive”.
With `COc1ccc(/C=C/c2nc(NCCCN(C)C)c3ccccc3n2)cc1` the Potency was “inactive”.
For `Cc1ccc2c(n1)Oc1ccc(C(C)C(=O)OCC(=O)N(C)C)cc1C2` (configuration not stated), the Potency was 14.1 µM (active).
With `CNC(=O)c1c(I)c(NC(=O)CCCCC(=O)Nc2c(I)c(C(=O)O)c(I)c(C(=O)NC)c2I)c(I)c(C(=O)O)c1I` the Potency was “inactive”.
With `CC(C)(C)NCC(O)COc1nsnc1N1CCOCC1` (configuration not stated) the Potency was “inactive”.
For `COc1ccc(C(=O)/C(Cc2cc(OC)c(OC)c(OC)c2)=C(\C(=O)O)c2ccc3c(c2)OCO3)cc1`, the Potency was “inactive”.
In the case of `COCCOc1cc2ncnc(Cl)c2cc1OCCOC`, the Potency is reported as “inactive”.
For `C=C[C@H]1CN2CC[C@@H]1C[C@H]2[C@H](O)c1ccnc2ccc(OC)cc12`, the Potency was “inactive”.
For `CCNc1nc2c(ncn2[C@H]2C[C@H](O)[C@@H](CO)O2)c(=O)[nH]1`, the Potency was “inactive”.
With `C[N+](C)(C)CCOP(=O)(O)OP(=O)([O-])OC[C@H]1O[C@@H](n2ccc(N)nc2=O)[C@H](O)C1O` (some centres not stated) the Potency was “inactive”.
For `CNc1ncnc2c1ncn2[C@@H]1O[C@H](CO)C(O)[C@H]1O` (some centres not stated), the Potency was “inactive”.
For `CC(C)c1cccc(C(C)C)c1N1C(=O)c2ccc(O)cc2C1=O`, the Potency was “inactive”.
For `O=C1CN(/N=C/c2ccc(-c3ccc([N+](=O)[O-])cc3)o2)C(=O)N1`, the Potency was “inactive”.
For `Nc1ncnc2c1ncn2[C@@H]1O[C@H](CO)C(O)[C@H]1O` (some centres not stated), the Potency was “inactive”.
In the case of `Oc1c(Br)cc(Br)c2cccnc12`, the Potency is reported as “inactive”.
In the case of `CCCCCCCCCCCCCCCCCCN(CCCCCCCCCCCCCCCCCC)CCCN(CCO)CCO`, the Potency is reported as “inactive”.
For `CCCCC#Cc1nc(NC)c2ncn([C@@H]3O[C@H](CO)[C@@H](O)C3O)c2n1` (some centres not stated), the Potency was “inactive”.
Potency is read from the fitted curve at half-maximal effect.
